Measured values reported in PubChem BioAssay (Tox21).
Several values for one entry are separate records, joined by “and”; a condition that tells them apart may be missing. Equal entries are not always repeated. Results filed as inconclusive are left out. Where a call stands in place of a potency, no number is given. Activity calls are given as the source filed them. Unless noted, calls come from the whole dose curve; as a rule, active = well fitted curve in the direction sought with a large enough effect in the repeat runs; inconclusive = weak or mixed curves; inactive = no such curve, though single readings can be large; an effect the other way counts as inactive or inconclusive.

Experiments:
[1] = qHTS assay to identify small molecule agonists of the peroxisome proliferator-activated receptor delta (PPARd) signaling pathway - cell viability counter screen (AID 743211); note: nearly all actives have a fitted effect of over 55% in size; note: potency is the fitted concentration of half-maximal effect
How it was run: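 In the same wells used for beta-lactamase reporter measurement, cytotoxicity is scored by CellTiter-Glo. HEK293H PPARd-bla cells receive compound for 17 h at 37C following a 5 h settling period.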

[2] = target: Peroxisome proliferator-activated receptor delta (Homo sapiens) (UniProt Q03181); test: qHTS assay to identify small molecule agonists of the peroxisome proliferator-activated receptor delta (PPARd) signaling pathway (AID 743212; calls by dose curve)
How it was run: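 GeneBLAzer UAS-bla HEK293H cells carrying a PPARδ construct were exposed to compounds at 37 °C. Beta-lactamase activity was read by FRET fluorescence after 2 h at room temperature with LiveBLAzer B/G substrate.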

[3] = qHTS assay to identify small molecule antagonists of the peroxisome proliferator-activated receptor delta (PPARd) signaling pathway - cell viability counter screen (AID 743213); note: nearly all actives have a fitted effect of over 50% in size; note: potency is the fitted concentration of half-maximal effect
How it was run: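 PPARd-bla HEK293H cells (3000/well) got compound plus 300 nM L165041 agonist for 17 h at 37 C. Viability in the same wells came from CellTiter-Glo luminescence after 30 min at room temperature.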

[4] = target: Peroxisome proliferator-activated receptor delta (Homo sapiens) (UniProt Q03181); test: qHTS assay to identify small molecule antagonists of the peroxisome proliferator-activated receptor delta (PPARd) signaling pathway (AID 743215; active = well fitted inhibition curve with a large enough effect in the signal ratio in the repeat runs, not every such curve was filed as active; the % refers to the signal ratio;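 note: cells stimulated with agonist L165041 at 300 nM final during compound exposure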; note: potency is the fitted concentration of half-maximal effect)
How it was run: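 Read-out is beta-lactamase FRET fluorescence, measured 2 h after substrate addition at room temperature. Beforehand, UAS-bla HEK293H cells carrying the PPARd reporter were exposed to compounds with L165041 at 300 nM final for 17 h at 37 C.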

[5] = qHTS assay to identify small molecule agonists of the farnesoid-X-receptor (FXR) signaling pathway - cell viability counter screen (AID 743218); note: nearly all actives have a fitted effect of over 45% in size; note: potency is the fitted concentration of half-maximal effect
How it was run: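 HEK 293T FXR-bla cells; 5 h pre-incubation, 16 h compound exposure at 37 C; LiveBLAzer substrate 2 h RT, then CellTiter-Glo 30 min RT, luminescence.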

[6] = qHTS assay to identify small molecule agonists of the vitamin D receptor (VDR) signaling pathway - cell viability counter screen (AID 743224); note: nearly all actives have a fitted effect of over 50% in size; note: potency is the fitted concentration of half-maximal effect
How it was run: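 Luminescence from CellTiter-Glo, read after 30 min at room temperature, reports viability of VDR-bla cells treated with compounds for 16 h at 37C in the wells used for the beta-lactamase FRET read.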

[7] = qHTS assay to identify small molecule agonists of the endoplasmic reticulum stress response signaling pathway (AID 1159516; active = well fitted activation curve with a large enough effect in the signal ratio in the repeat runs, not every such curve was filed as active; the % refers to the signal ratio)
How it was run: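 Read-out is beta-lactamase cleavage of a FRET substrate (405 nm excitation; 460 and 530 nm emissions) in ESRE-bla HeLa cells after a 5 hr compound exposure at 37 C. Substrate incubation ran 2 hr at room temperature.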

[8] = qHTS assay to identify small molecule agonists of the endoplasmic reticulum stress response signaling pathway - cell viability counter screen (AID 1159517; calls by dose curve; note: nearly all actives have a fitted effect of over 50% in size; note: potency is the fitted concentration of half-maximal effect)
How it was run: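 ESRE-bla HeLa cells, 1,500 per well, seeded overnight then treated with compounds for 5 hr at 37 C. After the beta-lactamase read, viability in the same wells is measured by CellTiter-Glo luminescence after 30 min at room temperature.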

[9] = qHTS assay to identify small molecule antagonists of the retinoid-related orphan receptor gamma (ROR-gamma) signaling pathway - cell viability counter screen (AID 1159520); note: nearly all actives have a fitted effect of over 50% in size; note: potency is the fitted concentration of half-maximal effect
How it was run: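 Tet-on ROR gamma CHO cells were given compounds for 2 hr, then doxycycline hyclate at 1 uM final, and incubated 16 hr at 37 C. Viability was measured as ATP content by CellTiter-Glo luminescence.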

[10] = qHTS assay to identify small molecule agonists of the AP-1 signaling pathway - cell viability counter screen (AID 1159525; calls by dose curve; note: nearly all actives have a fitted effect of over 55% in size; note: potency is the fitted concentration of half-maximal effect)
How it was run: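 AP-1-bla ME-180 cells in Opti-MEM with 0.5% dialyzed FBS, compound exposure 5 h at 37 C in 15-point titration. Viability read in the same wells as ATP content by CellTiter-Glo luminescence, normalised to tetra-n-octylammonium bromide and DMSO controls.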

[11] = qHTS assay to identify small molecule agonists of the AP-1 signaling pathway (AID 1159526; calls by dose curve)
[12] = target: Retinoic acid receptor RXR-alpha (Homo sapiens) (UniProt P19793); test: qHTS assay to identify small molecule agonists of the RXR signaling pathway (AID 1159527; calls by dose curve; note: nearly all actives have a fitted effect of over 35% in size)
How it was run: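 Using 9-cis retinoic acid as the reference agonist, chemicals were tested in HEK 293T cells […] for 16 hr; substrate loading lasted 2 hr at room temperature.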

[13] = qHTS assay to identify small molecule antagonists of the farnesoid-X-receptor (FXR) signaling pathway - cell viability counter screen (AID 743221; active = well fitted cell-killing curve with a large enough effect in the repeat runs, not every such curve was filed as active; note: nearly all actives have a fitted effect of over 50% in size; note: potency is the fitted concentration of half-maximal effect)
How it was run: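 Here viability was scored by luminescence after CellTiter-Glo addition to wells already read for beta-lactamase. Prior treatment: compound plus CDCA (50 uM final), 16 h, 37 C, HEK 293T FXR-bla cells.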

[14] = target: Nuclear receptor ROR-gamma (Homo sapiens) (UniProt P51449); test: qHTS assay to identify small molecule antagonists of the retinoid-related orphan receptor gamma (ROR-gamma) signaling pathway (AID 1159521; note: nearly all actives have a fitted effect of over 50% in size; note: potency is the fitted concentration of half-maximal effect)
How it was run: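 Test compounds were applied to Tet-on RORγ CHO cells 2 h ahead of doxycycline hyclate (1 uM final). Luciferase reporter activity was quantified by luminescence after 16 h at 37 C and 5% CO2.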

[15] = target: Vitamin D3 receptor (Homo sapiens) (UniProt P11473); test: qHTS assay to identify small molecule agonists of the vitamin D receptor (VDR) signaling pathway (AID 743222; calls by dose curve)
How it was run: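 VDR-bla cells, 2,000/well; 4 h preincubation 37C; cpd (DMSO) 16 h; LiveBLAzer B/G substrate 2 h RT; fluorescence intensity read.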

[16] = target: Vitamin D3 receptor (Homo sapiens) (UniProt P11473); test: qHTS assay to identify small molecule antagonists of the vitamin D receptor (VDR) signaling pathway (AID 743223; active = well fitted inhibition curve with a large enough effect in the signal ratio in the repeat runs, not every such curve was filed as active; the % refers to the signal ratio; note: potency is the fitted concentration of half-maximal effect)
How it was run: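 Inhibition of agonist-driven VDR signalling is scored in VDR-bla cells: 3 nM final 1alpha,25-dihydroxyvitamin D3 plus compound, 16 h at 37C, then beta-lactamase detection by FRET substrate fluorescence after 2 h.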

[17] = target: Bile acid receptor (Homo sapiens) (UniProt Q96RI1); test: qHTS assay to identify small molecule agonists of the farnesoid-X-receptor (FXR) signaling pathway (AID 743220; active = well fitted activation curve with a large enough effect in the signal ratio in the repeat runs, not every such curve was filed as active; the % refers to the signal ratio)
How it was run: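 Beta-lactamase reporter under UAS control in GeneBLAzer FXR HEK 293T cells (5000/well) measured with LiveBLAzer FRET substrate after 2 h at room temperature. Compound exposure lasted 16 h at 37C.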

[18] = qHTS assay to identify small molecule agonists of the NFkB signaling pathway - cell viability counter screen (AID 1159515; calls by dose curve; note: nearly all actives have a fitted effect of over 55% in size; note: potency is the fitted concentration of half-maximal effect)
How it was run: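 Luminescence from CellTiter-Glo (30 min, room temperature) gives viability, measured in the same wells as the beta-lactamase reporter read. Cells were NFkB-bla ME-180, 2,000 per well, treated 5 hr with compounds.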

[19] = qHTS assay to identify small molecule antagonists of the vitamin D receptor (VDR) signaling pathway - cell viability counter screen (AID 743225); note: nearly all actives have a fitted effect of over 50% in size; note: potency is the fitted concentration of half-maximal effect
How it was run: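 Compounds were pinned onto VDR-bla HEK 293T cells together with 1-alpha,25-dihydroxyvitamin D3 at 3 nM final. After 16 h at 37C and 5% CO2 plus the reporter readout, cell viability was measured by CellTiter-Glo luminescence (30 min, room temperature).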

[20] = target: Bile acid receptor (Homo sapiens) (UniProt Q96RI1); test: qHTS assay to identify small molecule antagonists of the farnesoid-X-receptor (FXR) signaling pathway (AID 743217; active = well fitted inhibition curve with a large enough effect in the signal ratio in the repeat runs, not every such curve was filed as active; the % refers to the signal ratio)
How it was run: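 HEK 293T FXR-UAS-bla, 5000 cells/well; compound + CDCA 50 uM final; 16 h, 37 °C; B/G FRET substrate 2 h RT; fluorescence.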

Sequence of Vitamin D3 receptor (Homo sapiens) (P11473 whole entry, looked up): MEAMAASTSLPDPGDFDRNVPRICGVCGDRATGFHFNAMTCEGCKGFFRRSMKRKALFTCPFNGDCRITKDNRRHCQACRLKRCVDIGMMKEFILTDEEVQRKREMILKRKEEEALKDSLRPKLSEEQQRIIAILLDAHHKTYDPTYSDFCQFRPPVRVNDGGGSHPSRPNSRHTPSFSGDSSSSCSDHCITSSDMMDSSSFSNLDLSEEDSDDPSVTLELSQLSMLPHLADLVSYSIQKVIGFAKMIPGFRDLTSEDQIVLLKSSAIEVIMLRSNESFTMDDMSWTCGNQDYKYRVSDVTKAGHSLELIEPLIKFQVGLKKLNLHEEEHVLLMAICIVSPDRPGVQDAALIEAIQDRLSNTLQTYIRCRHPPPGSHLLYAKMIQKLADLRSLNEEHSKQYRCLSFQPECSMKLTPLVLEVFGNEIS
Sequence of Peroxisome proliferator-activated receptor delta (Homo sapiens) (Q03181 whole entry, looked up): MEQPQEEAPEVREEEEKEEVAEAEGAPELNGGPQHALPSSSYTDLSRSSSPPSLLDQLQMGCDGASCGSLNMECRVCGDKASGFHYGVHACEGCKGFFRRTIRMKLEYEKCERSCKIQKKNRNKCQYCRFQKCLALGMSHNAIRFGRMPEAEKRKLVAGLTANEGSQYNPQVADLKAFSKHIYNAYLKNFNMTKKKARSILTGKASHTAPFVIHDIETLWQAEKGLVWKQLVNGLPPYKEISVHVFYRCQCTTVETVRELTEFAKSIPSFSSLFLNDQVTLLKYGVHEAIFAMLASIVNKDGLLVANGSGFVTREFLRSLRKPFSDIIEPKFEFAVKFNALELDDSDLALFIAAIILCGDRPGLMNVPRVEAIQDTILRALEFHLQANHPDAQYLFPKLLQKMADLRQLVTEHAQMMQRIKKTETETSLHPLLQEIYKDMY
Sequence of Retinoic acid receptor RXR-alpha (Homo sapiens) (P19793 whole entry, looked up): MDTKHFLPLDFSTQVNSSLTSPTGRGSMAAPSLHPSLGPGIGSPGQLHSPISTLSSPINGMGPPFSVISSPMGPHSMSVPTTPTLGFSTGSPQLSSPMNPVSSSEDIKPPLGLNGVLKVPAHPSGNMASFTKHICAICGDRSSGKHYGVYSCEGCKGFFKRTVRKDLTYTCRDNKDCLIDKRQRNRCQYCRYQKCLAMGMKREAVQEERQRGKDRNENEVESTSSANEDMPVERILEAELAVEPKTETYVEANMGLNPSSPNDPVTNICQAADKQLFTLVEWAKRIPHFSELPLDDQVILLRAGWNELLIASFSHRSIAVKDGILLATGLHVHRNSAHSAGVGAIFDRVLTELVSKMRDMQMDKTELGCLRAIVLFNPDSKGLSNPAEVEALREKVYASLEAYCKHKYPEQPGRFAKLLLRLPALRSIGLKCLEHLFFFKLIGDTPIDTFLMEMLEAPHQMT
Sequence of Bile acid receptor (Homo sapiens) (Q96RI1 whole entry, looked up): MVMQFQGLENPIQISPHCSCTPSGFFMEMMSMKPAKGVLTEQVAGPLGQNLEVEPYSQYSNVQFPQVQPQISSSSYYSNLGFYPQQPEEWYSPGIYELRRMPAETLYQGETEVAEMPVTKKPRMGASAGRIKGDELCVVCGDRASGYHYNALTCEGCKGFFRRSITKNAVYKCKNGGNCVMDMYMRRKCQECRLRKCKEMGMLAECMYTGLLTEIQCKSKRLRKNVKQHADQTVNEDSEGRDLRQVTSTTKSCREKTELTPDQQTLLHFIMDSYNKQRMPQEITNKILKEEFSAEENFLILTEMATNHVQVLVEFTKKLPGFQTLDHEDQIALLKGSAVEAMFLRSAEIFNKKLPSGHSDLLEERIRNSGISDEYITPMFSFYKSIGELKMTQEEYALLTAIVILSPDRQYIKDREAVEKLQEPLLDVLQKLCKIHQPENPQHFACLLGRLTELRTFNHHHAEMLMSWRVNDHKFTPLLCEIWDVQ

| SMILES | Potency [1] | Potency [2] | Potency [3] | Potency [4] | Potency [5] | Potency [6] | Potency [7] | Potency [8] | Potency [9] | Potency [10] | Potency [11] | outcome [12] | Potency [13] | Potency [14] | Potency [15] | Potency [16] | outcome [17] | Potency [18] | Potency [19] | Potency [20] |
| --- | --- | --- | --- | --- | --- | --- | --- | --- | --- | --- | --- | --- | --- | --- | --- | --- | --- | --- | --- | --- |
| N#CCCSCCC#N | inactive | inactive | inactive | inactive | inactive | inactive | inactive | inactive | inactive | inactive | inactive | inactive |  |  |  |  |  |  |  |  |
| S=C(SSC(=S)N1CCCCC1)N1CCCCC1 |  |  | 0.168 µM (active) |  |  | 0.168 µM (active) | inactive | inactive | 0.188 µM (active) |  |  |  | 0.211 µM (active) | 0.15 µM (active) |  |  |  |  |  |  |
| c1ccc2c(c1)OCC(C1=NCCN1)O2 (stereo unspecified) | 23.7 µM (active) |  |  | 23.7 µM (active) |  | inactive | inactive | inactive | inactive | inactive | inactive |  |  | 23.7 µM (active) | inactive | 16.9 µM (active) |  |  |  |  |
| Oc1ccc(C(=C(Cl)Cl)c2ccc(O)cc2)cc1 |  |  |  | 19.5 µM (active) |  | 48.9 µM (active) |  |  |  | inactive | inactive |  | inactive |  |  |  | inactive | inactive |  |  |
| Oc1cc(Cl)c(Cl)c(Cl)c1 | 46.5 µM (active) |  |  |  |  | 36.9 µM (active) |  |  |  |  |  |  |  | 29.1 µM (active) | inactive | inactive | inactive | inactive | 41.4 µM (active) |  |
| BrC(Br)Br | inactive | inactive |  | inactive | inactive | inactive | inactive | inactive | inactive | inactive | inactive |  | inactive | inactive | inactive |  | inactive |  |  | inactive |
| CCN(CC)c1c([N+](=O)[O-])cc(C(F)(F)F)c(N)c1[N+](=O)[O-] | inactive | inactive |  | inactive |  | inactive |  |  |  |  |  |  | inactive | 27.3 µM (active) | inactive | inactive |  | inactive |  |  |
| O=C(O)C1C2CCC(O2)C1C(=O)O (stereo unspecified) | inactive | inactive | inactive | inactive | inactive | inactive | inactive | inactive | 44.5 µM (active) |  | inactive | inactive | inactive | 13.9 µM (active) and 12.5 µM (active) | inactive | inactive |  |  | inactive |  |
| FC(Cl)(Cl)Cl | inactive |  | inactive |  | inactive | inactive | inactive | inactive |  | inactive | inactive | inactive | inactive | inactive | inactive |  | inactive |  | inactive | inactive |
| CC(=O)[O-].[Tl+] | inactive |  | inactive |  | inactive | inactive | inactive | inactive | inactive |  | inactive |  |  |  |  |  |  |  | inactive |  |
| O=C(O)c1cc[c]([Hg][Cl])cc1 | 49 µM (active) |  |  | inactive | 27.5 µM (active) | 24.5 µM (active) | inactive | inactive | 24.3 µM (active) |  |  |  | inactive | 4.86 µM (active) | inactive |  |  |  | 21.9 µM (active) |  |
| C1CCC2CCCCC2C1 (stereo unspecified) |  | inactive | inactive | inactive | inactive | inactive | inactive | inactive | inactive |  | inactive | inactive |  |  | inactive | inactive | inactive |  | inactive | inactive |
| C[C@]12CC[C@H]3[C@@H](CCC4=CC(=O)CC[C@@]43C)[C@@H]1CC[C@@H]2O | inactive |  | inactive |  |  | inactive | inactive | inactive | inactive | inactive |  |  |  |  |  |  |  |  | inactive |  |
| COc1ccc(/C(=C/C(=O)N2CCOCC2)c2ccc(Cl)cc2)cc1OC |  |  | inactive |  |  | inactive | inactive | inactive | inactive | inactive | inactive |  | inactive | inactive | inactive |  | inactive |  |  |  |
| CCCCCCCCCCCCBr | inactive | inactive | inactive |  | 13.8 µM (active) | inactive | inactive | inactive | inactive | inactive | inactive |  | 43.6 µM (active) | inactive | inactive | inactive |  |  |  |  |
| Cc1cc(C)cc(OP(=O)(Oc2cc(C)cc(C)c2)Oc2cc(C)cc(C)c2)c1 |  |  |  |  | inactive |  | inactive | inactive | inactive | inactive | inactive |  | inactive | inactive | inactive | inactive | inactive |  |  |  |
| CN(C)C(=S)[S-].CN(C)C(=S)[S-].[Cu+2] |  |  | 3.36 µM (active) |  | 0.946 µM (active) | 1.5 µM (active) |  |  |  | 6.7 µM (active) |  |  | 2.38 µM (active) |  |  |  |  | 4.74 µM (active) | 4.74 µM (active) |  |
| CC(=O)O[C@H]1CC[C@@]2(C)C(=CC[C@@H]3[C@@H]2CC[C@]2(C)C(=O)CC[C@@H]32)C1 |  |  |  |  | inactive | inactive | inactive |  | inactive |  |  |  | inactive |  |  |  |  |  | inactive | inactive |
| Clc1ccc(COC(Cn2ccnc2)c2ccc(Cl)cc2Cl)cc1 (stereo unspecified) | 16.2 µM (active) and 17.3 µM (active) and 21.1 µM (active) |  |  |  | 32.3 µM (active) and 19.4 µM (active) and 26.6 µM (active) | 20.4 µM (active) and 13.7 µM (active) and 26.6 µM (active) |  | 61.4 µM (active) | 45.3 µM (active) and 60.9 µM (active) |  |  |  | 40.7 µM (active) and 17.3 µM (active) and 26.6 µM (active) | 45.3 µM (active) and 30.5 µM (active) and 23.7 µM (active) |  |  |  |  | 45.7 µM (active) and 48.8 µM (active) |  |
